A number with no mark means an inactive call. Records with an inconclusive call do not appear. Where a call stands in place of a potency, no number is given. The source made the active and inactive calls. Unless noted, the call rests on the fitted dose curve.
Assays:
[1] = Nuclear factor erythroid 2-related factor 2/antioxidant responsive element (Nrf2/ARE) small molecule agonists: qHTS cell viability counter screen in human keratinocytes (AID 1919968; active means well fitted curve in the direction sought with a large enough effect in the repeat runs; an effect the other way counts as inactive or inconclusive; further: nearly all actives have a fitted effect of over 55% in size; further: potency means the concentration at half of the fitted maximal effect)
Method in brief: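 Parallel cytotoxicity read: KeratinoSens HaCaT cells, compound treatment 23 h, viability by CellTiter-Fluor fluorescence 1 h post-reagent.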

[2] = biological target: Gonadotropin-releasing hormone receptor (Homo sapiens) (UniProt P30968); experiment: Human gonadotropin-releasing hormone receptor (GnRHR) small molecule agonists, calcium flux assay in GnRHR-HEK293 cells (AID 1920063); further: nearly all actives have a fitted effect of over 35% in size
Method in brief: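 Calcium flux, agonist mode, human GnRHR stably integrated in HEK293; dye 1 h at 37 C before compound; Ex/Em=480/540 kinetic read, 3 min; 15 concentrations, triplicate.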

[3] = biological target: KiSS-1 receptor (Homo sapiens) (UniProt Q969F8); experiment: Human kisspeptin (KISS1R) small molecule agonists, calcium flux assay in KISS1R-HEK293 cells (AID 1920064; active means well fitted curve in the direction sought with a large enough effect in the repeat runs; an effect the other way counts as inactive or inconclusive)
Method in brief: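 Triplicate 15-concentration series were applied to dye-loaded human KISS1R HEK293 cells, and agonist-evoked calcium fluorescence was captured for 3 min.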

[4] = G protein-coupled receptor (GPCR) small molecule agonists, calcium flux assay: HEK293 wild type cell line counter screen (AID 1920065)
Method in brief: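 Non-specific calcium responders were flagged by adding DMSO-dissolved compounds to dye-loaded cells and reading 480/540 nm fluorescence each second for 3 min; ATP served as positive control.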

[5] = p53 small molecule agonists, cell-based qHTS assay with human liver microsomes: qHTS cell viability counter screen (AID 1963579); further: nearly all actives have a fitted effect of over 45% in size; further: potency means the concentration at half of the fitted maximal effect
Method in brief: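 p53RE-bla cells, 4,000/well, dosed 5 hours after plating, with human liver microsomes (0.5 mg/mL final) plus NADPH (0.5 mg/mL final), 16 hours at 37 C. Viability read as CellTiter-Glo luminescence after 30 min at room temperature.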

[6] = p53 small molecule agonists, cell-based qHTS assay with rat liver microsomes: qHTS cell viability counter screen (AID 1963580); further: nearly all actives have a fitted effect of over 45% in size; further: potency means the concentration at half of the fitted maximal effect
Method in brief: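 Cytotoxicity counter screen: intracellular ATP measured by CellTiter-Glo luminescence in the same wells as the beta-lactamase reporter read, on HCT-116 p53RE-bla cells exposed 16 h at 37 C to compounds with rat liver microsomes and NADPH, each 0.5 mg/mL final.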

[7] = cAMP Responsive Elements (CRE) small molecule agonists, cell-based qHTS assay (AID 1963590)
Method in brief: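 Quantitative HTS for CRE agonists: HEK 293T CRE-bla cells, overnight plating, 3 h compound incubation at 37 C/5% CO2, then 2 h room-temperature LiveBLAzer B/G FRET substrate loading.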

[8] = cAMP Responsive Elements (CRE) small molecule antagonists, cell-based qHTS assay (AID 1963591; active means well fitted inhibition curve with a large enough effect in the signal ratio in the repeat runs, not every such curve was filed as active; the % refers to the signal ratio)
Method in brief: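 Fluorescence intensity from cleaved LiveBLAzer B/G substrate (2 h, room temperature) quantified CRE-bla activity in HEK 293T cells exposed 3 h to compound with 0.25 uM final NKH477.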

[9] = biological target: Beta-2 adrenergic receptor (Homo sapiens) (UniProt P07550); experiment: Adrenergic beta2 receptor (ADRB2) small molecule antagonists, cell-based qHTS assay (AID 1963592); further: series mostly up to about 92 µM; nearly all actives have a fitted effect of over 50% in size
Method in brief: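 Assay format: CHO-ADRB2 cells, 18-20hr seeding at 37C/5% CO2, then compound plus 1nM isoproterenol agonist mix for 0.5hr RT. Homogeneous time-resolved fluorescence cAMP detection after 1hr, expressed as 665/615 nm ratio.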

[10] = biological target: D(2) dopamine receptor (Homo sapiens) (UniProt P14416); experiment: Dopamine D2 receptor (DRD2) small molecule agonists, cell-based qHTS assay (AID 1963594); further: nearly all actives have a fitted effect of over 35% in size
Method in brief: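 HEK293 cells stably expressing human DRD2, pre-treated with PDE inhibitor Ro20-1724 (0.1 mM final) and compound 10 min at room temperature, then stimulated with NKH477 (200nM […]) for 30 min. cAMP read by HTRF (665/620 nm).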

[11] = biological target: D(2) dopamine receptor (Homo sapiens) (UniProt P14416); experiment: Dopamine D2 receptor (DRD2) small molecule antagonists, cell-based qHTS assay (AID 1963595; active means well fitted inhibition curve with a large enough effect in the signal ratio in the repeat runs, with a control signal flat; the % refers to the signal ratio)
Method in brief: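 Antagonism was scored as restored cAMP in HEK293-DRD2 cells. These cells were stimulated with 200 nM NKH477 and 12 nM quinpirole for 30 min at room temperature, in the presence of 0.1 mM Ro20-1724.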

[12] = biological target: Beta-2 adrenergic receptor (Homo sapiens) (UniProt P07550); experiment: Adrenergic beta2 receptor (ADRB2) small molecule agonists, cell-based qHTS assay (AID 1963593);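 further: CHO cells stably overexpressing human ADRB2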
Method in brief: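 CHO cells stably over-expressing ADRB2 were plated overnight at 37C, then dosed with compounds plus a stimulation mix containing 100uM IBMX and 25uM Ro-20-1724 for 0.5hr at room temperature. cAMP was measured by HTRF competition, 1hr.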

[13] = p53 small molecule agonists, cell-based qHTS assay: qHTS cell viability counter screen (AID 1963581); further: nearly all actives have a fitted effect of over 45% in size
Method in brief: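 Multiplexed with the reporter read, a CellTiter-Glo step (30 min, room temperature) gauges ATP-based viability of HCT-116 p53RE-bla cells after 16 h compound incubation at 37 C.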

[14] = biological target: 5-hydroxytryptamine receptor 2A (Homo sapiens) (UniProt P28223); experiment: 5-hydroxytryptamine receptor 2A (HTR2A) small molecule antagonists, cell-based qHTS assay (AID 1963586); further: nearly all actives have a fitted effect of over 45% in size
Method in brief: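 CHO cells stably expressing human HTR2A were plated for 18 h at 37 C, then loaded with calcium dye for 1 h. Compounds were preincubated 5 min at room temperature before DOI (4 nM solution) was added. Kinetic fluorescence was read for 3 min.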

[15] = biological target: 5-hydroxytryptamine receptor 2A (Homo sapiens) (UniProt P28223); experiment: 5-hydroxytryptamine receptor 2A (HTR2A) small molecule agonists, cell-based qHTS assay (AID 1963587); further: nearly all actives have a fitted effect of over 30% in size
Method in brief: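 CHO cells stably expressing human HTR2A, plated 18 h, loaded with calcium dye 1 h at 37 C. Agonist mode: compounds added and intracellular calcium fluorescence recorded kinetically for 2 min at 1 sec intervals.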

[16] = biological target: Muscarinic acetylcholine receptor M1 (Homo sapiens) (UniProt P11229); experiment: Cholinergic receptor muscarinic 1 (CHRM1) small molecule antagonists, cell-based qHTS assay (AID 1963588); further: nearly all actives have a fitted effect of over 40% in size
Method in brief: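 Compounds were tested at 15 concentrations in three independent runs. Dye-loaded CHRM1-CHO cells were exposed 5 min at room temperature before stimulation by acetylcholine added at 50nM. Intracellular calcium was read kinetically on FDSS for 3 min.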

[17] = biological target: Muscarinic acetylcholine receptor M1 (Homo sapiens) (UniProt P11229); experiment: Cholinergic receptor muscarinic 1 (CHRM1) small molecule agonists, cell-based qHTS assay (AID 1963589); further: nearly all actives have a fitted effect of over 35% in size
Method in brief: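 qHTS, 15-point titration, 3 independent runs: compounds pin-transferred onto dye-loaded CHRM1-CHO cells (human M1), calcium fluorescence followed every second to detect agonism.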

[18] = p53 small molecule agonists, cell-based qHTS assay with human liver microsomes (AID 1963577)
Method in brief: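 p53RE-bla cells, 4,000/well, compound added after 5 h, with human liver microsomes 0.5 mg/mL and NADPH 0.5 mg/mL final; 16 h at 37 C, then LiveBLAzer 2 h RT, fluorescence.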

[19] = p53 small molecule agonists, cell-based qHTS assay (AID 1963582; active means well fitted activation curve with a large enough effect in the signal ratio in the repeat runs, not every such curve was filed as active; the % refers to the signal ratio)
Method in brief: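 Beta-lactamase reporter cells (p53RE-bla) treated with compounds for 16 h at 37 C; FRET substrate, 2 h, room temperature; fluorescence intensity.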

[20] = p53 small molecule agonists, cell-based qHTS assay with rat liver microsomes (AID 1963578)
Method in brief: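 p53RE-bla cells, 4,000/well, pre-incubated 5 h, then given compounds plus rat liver microsomes (0.5 mg/mL final) and NADPH (0.5 mg/mL final). Incubation 16 h at 37 C; beta-lactamase reporter read by LiveBLAzer fluorescence after 2 h at room temperature.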

Chain of Muscarinic acetylcholine receptor M1 (Homo sapiens) (P11229 whole entry, looked up): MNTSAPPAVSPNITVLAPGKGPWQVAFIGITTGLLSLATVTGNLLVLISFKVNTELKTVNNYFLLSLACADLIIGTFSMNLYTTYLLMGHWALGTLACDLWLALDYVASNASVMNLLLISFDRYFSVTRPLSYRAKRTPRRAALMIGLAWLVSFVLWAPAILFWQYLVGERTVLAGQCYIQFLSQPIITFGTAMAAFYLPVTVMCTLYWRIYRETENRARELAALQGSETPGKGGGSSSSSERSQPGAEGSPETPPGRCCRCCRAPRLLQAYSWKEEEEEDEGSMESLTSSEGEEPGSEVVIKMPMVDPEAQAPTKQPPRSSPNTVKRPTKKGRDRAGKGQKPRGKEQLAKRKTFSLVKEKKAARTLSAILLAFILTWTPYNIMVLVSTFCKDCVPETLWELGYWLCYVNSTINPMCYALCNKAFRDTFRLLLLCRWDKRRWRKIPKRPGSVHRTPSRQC
Chain of Beta-2 adrenergic receptor (Homo sapiens) (P07550 whole entry, looked up): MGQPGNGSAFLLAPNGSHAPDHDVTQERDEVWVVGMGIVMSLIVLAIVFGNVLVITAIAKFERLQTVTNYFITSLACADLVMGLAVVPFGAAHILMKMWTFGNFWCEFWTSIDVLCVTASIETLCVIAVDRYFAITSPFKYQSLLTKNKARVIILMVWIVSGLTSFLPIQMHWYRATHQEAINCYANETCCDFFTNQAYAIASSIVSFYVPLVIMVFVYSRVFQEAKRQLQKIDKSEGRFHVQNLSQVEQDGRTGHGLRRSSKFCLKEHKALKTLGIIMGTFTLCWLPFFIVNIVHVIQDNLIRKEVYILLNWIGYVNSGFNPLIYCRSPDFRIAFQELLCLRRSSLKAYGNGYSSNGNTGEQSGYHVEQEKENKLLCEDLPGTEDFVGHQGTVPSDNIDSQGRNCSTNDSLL
Chain of 5-hydroxytryptamine receptor 2A (Homo sapiens) (P28223 whole entry, looked up): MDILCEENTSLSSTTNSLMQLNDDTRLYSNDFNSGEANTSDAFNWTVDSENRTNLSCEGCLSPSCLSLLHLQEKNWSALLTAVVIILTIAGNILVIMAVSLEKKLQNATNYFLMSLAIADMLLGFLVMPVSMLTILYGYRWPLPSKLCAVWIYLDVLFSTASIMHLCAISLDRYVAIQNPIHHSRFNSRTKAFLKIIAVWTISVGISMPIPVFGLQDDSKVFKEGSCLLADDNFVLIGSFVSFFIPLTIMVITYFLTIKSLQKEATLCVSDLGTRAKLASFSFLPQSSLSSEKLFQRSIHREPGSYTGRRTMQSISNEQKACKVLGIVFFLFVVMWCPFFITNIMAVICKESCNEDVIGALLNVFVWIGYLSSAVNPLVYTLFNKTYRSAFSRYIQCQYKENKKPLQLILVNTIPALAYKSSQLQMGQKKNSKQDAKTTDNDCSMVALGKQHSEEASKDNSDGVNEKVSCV
Chain of KiSS-1 receptor (Homo sapiens) (Q969F8 whole entry, looked up): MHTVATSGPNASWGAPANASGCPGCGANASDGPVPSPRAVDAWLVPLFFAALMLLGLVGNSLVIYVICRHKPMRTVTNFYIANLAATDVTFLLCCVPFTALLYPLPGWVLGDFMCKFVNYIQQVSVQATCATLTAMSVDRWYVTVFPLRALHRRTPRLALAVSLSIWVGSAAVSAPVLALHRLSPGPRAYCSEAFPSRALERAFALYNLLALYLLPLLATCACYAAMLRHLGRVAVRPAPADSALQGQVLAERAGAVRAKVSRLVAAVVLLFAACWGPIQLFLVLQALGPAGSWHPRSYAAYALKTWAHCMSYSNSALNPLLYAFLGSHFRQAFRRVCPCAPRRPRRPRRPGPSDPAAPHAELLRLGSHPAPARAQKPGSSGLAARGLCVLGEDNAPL
Chain of D(2) dopamine receptor (Homo sapiens) (P14416 whole entry, looked up): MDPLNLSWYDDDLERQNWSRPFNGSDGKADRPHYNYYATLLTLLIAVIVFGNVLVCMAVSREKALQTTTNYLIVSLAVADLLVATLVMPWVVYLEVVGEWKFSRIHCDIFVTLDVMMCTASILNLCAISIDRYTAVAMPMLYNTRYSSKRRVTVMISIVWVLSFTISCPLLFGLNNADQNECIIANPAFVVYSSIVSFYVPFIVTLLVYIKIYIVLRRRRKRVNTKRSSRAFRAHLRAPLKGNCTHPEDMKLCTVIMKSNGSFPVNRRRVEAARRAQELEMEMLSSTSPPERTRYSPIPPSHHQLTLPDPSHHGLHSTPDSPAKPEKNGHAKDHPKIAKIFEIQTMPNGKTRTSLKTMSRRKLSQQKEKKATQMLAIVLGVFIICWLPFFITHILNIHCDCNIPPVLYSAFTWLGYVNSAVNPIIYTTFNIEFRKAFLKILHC
Chain of Gonadotropin-releasing hormone receptor (Homo sapiens) (P30968 whole entry, looked up): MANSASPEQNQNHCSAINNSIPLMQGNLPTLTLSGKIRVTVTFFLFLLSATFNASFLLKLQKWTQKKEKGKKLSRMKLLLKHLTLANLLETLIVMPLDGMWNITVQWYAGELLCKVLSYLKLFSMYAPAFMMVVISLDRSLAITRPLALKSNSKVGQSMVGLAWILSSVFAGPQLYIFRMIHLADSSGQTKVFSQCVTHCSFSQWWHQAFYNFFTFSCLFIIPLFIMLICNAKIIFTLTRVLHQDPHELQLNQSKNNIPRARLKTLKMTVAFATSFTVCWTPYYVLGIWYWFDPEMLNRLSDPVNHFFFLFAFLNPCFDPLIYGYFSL

Row | Compound | Potency [1] | Potency [2] | Potency [3] | Potency [4] | Potency [5] | Potency [6] | Potency [7] | Potency [8] | Potency [9] | Potency [10] | Potency [11] | Potency [12] | Potency [13] | Potency [14] | Potency [15] | Potency [16] | Potency [17] | Potency [18] | Potency [19] | Potency [20]
1 | CC(C)CC(N(C)C)C1(c2ccc(Cl)cc2)CCC1 (stereo not drawn) | inactive | inactive | inactive | inactive | inactive | 0.793 µM (active) | inactive | inactive | inactive | inactive | inactive | – | – | – | – | – | – | – | – | –
2 | Clc1ccc(CSC(Cn2ccnc2)c2ccc(Cl)cc2Cl)cc1 (stereo not drawn) | 29.8 µM (active) | inactive | inactive | – | – | inactive | inactive | – | inactive | inactive | inactive | inactive | – | – | – | – | – | – | – | –
3 | CCCCn1cc[n+](C)c1.[Cl][Fe-]([Cl])([Cl])[Cl] | inactive | inactive | inactive | inactive | inactive | – | inactive | inactive | inactive | inactive | inactive | – | inactive | inactive | inactive | inactive | inactive | – | – | –
4 | O.O.O.O.O.O.O=S(=O)([O-])[O-].[Ni+2] | inactive | inactive | inactive | inactive | inactive | – | inactive | inactive | inactive | – | inactive | – | inactive | inactive | inactive | inactive | inactive | – | – | –
5 | CON(C)C(=O)Nc1ccc(Br)c(Cl)c1 | inactive | inactive | inactive | – | inactive | – | inactive | inactive | inactive | inactive | inactive | – | – | inactive | inactive | inactive | inactive | – | – | –
6 | COP(=S)(OC)Oc1cc(Cl)c(Br)cc1Cl | inactive | inactive | inactive | – | 45.8 µM (active) | inactive | – | inactive | inactive | inactive | inactive | inactive | inactive | inactive | inactive | inactive | inactive | – | – | –
7 | CC(=O)[O-].CC(=O)[O-].O.O.O.[Pb+2] | inactive | – | inactive | – | inactive | inactive | inactive | inactive | inactive | inactive | inactive | – | inactive | inactive | inactive | – | inactive | – | – | –
8 | CCCC(C)C1(CC)C(=O)N=C(S)NC1=O (stereo not drawn) | inactive | inactive | – | inactive | inactive | inactive | inactive | inactive | inactive | inactive | inactive | – | inactive | inactive | inactive | inactive | inactive | – | – | –
9 | COP(=O)(OC)SCn1c(=O)oc2cc(Cl)cnc21 | inactive | inactive | – | inactive | – | inactive | – | – | inactive | inactive | inactive | inactive | – | inactive | inactive | inactive | inactive | inactive | – | –
10 | CCOP(=S)(OCC)OC(Cl)C(Cl)(Cl)Cl (stereo not drawn) | inactive | – | inactive | – | inactive | inactive | inactive | inactive | inactive | inactive | inactive | – | inactive | – | inactive | inactive | inactive | – | inactive | –
11 | CSc1nc(N=[N+]=[N-])nc(NC(C)C)n1 | inactive | – | inactive | inactive | inactive | inactive | inactive | – | inactive | inactive | inactive | – | inactive | inactive | inactive | inactive | inactive | inactive | – | inactive
12 | CCN(CCO)CCn1c(Cc2ccccc2)nc2c1c(=O)n(C)c(=O)n2C | inactive | – | inactive | inactive | – | inactive | inactive | – | inactive | inactive | – | inactive | inactive | inactive | inactive | inactive | inactive | inactive | inactive | –
13 | O=C(CBr)OCc1ccccc1 | inactive | inactive | – | inactive | inactive | – | inactive | inactive | inactive | inactive | inactive | – | inactive | inactive | inactive | – | inactive | inactive | – | inactive
